# From PubChem
# HSP90 refold inh: inhibitors of HSP90 luciferase refolding in rabbit reticulocyte lysate. luciferase refolding luminescence, 3 h. inhibition, % at 5.6 µM. hit rate 0.91% among 290,000. AID 1789;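 active means inhibition above the screen-wide mean plus 3 SD, computed separately per campaign, cut at about 16% in these data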;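 further: 0% = DMSO wells and 100% = 60 µM geldanamycin wells; inhibitors lower the luminescence because luciferase stays unfolded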
# TROY NFkB inh: TROY signaling inhibition | Q293 LMP1-TROYcd NF-kB luciferase reporter, 4 h | inhibition, % at 10 µM | hit rate 0.98% among 360,000;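 active means compounds whose plate-normalised and pattern-corrected inhibition of the luciferase reporter signal at the single screening dose is 50% or more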
# LGR2 inh: Drosophila LGR2 receptor signaling inhibition; HEK293 LGR2, CRE-luciferase, bursicon-stimulated, 4 h; inhibition, % at 9.99 µM; hit rate 0.35% among 380,000;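 active means drop in luminescence signal, shown as inhibition above about 50% in the replicate tests, limit read from the data, passing the limit was not always enough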;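 further: agonist challenge used bursicon conditioned medium at about half maximal strength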
# TWEAK Fn14 block: TWEAK-Fn14 signaling inhibition. hit rate 2% among 360,000. inhibition, % at 10 µM. TWEAK-stimulated Fn14 reporter cells, luciferase luminescence, 8 h. AID 1159606; in the data active means inhibition above about 50%
# * = called active by the depositor; · = no result shown. Shown are actives, neighbours in structure and some others; about 2.2% of the full set was active somewhere.
SMILES,HSP90 refold inh,TROY NFkB inh,LGR2 inh,TWEAK Fn14 block
O=C(CN1CCC(C(=O)c2ccc(Cl)cc2)CC1)Nc1ccc2c(c1)OCCO2,0.1,28.9,·,62.1*
CCOC(=O)c1c(C)[nH]c(C)c1C(=O)CSc1nc2ccccc2c(=O)n1-c1ccc(CC)cc1,-1.3,14.5,-0.1,50.4*
COc1ccc(CNC(=O)C[C@@H]2CC[C@@H](NC(=O)c3ccc4c(c3)OCO4)[C@@H](CO)O2)cc1,·,·,-3.1,·
COc1ccc(C(=O)N2CCN(c3ccccc3OC)CC2)cc1,-2.4,5.5,-12.2,10.4
CCc1cc2c(COC(=O)c3cccc(NS(C)(=O)=O)c3)cc(=O)oc2cc1O,3.5,52.8*,-20.2,54.7*
Cc1ccc(NC(=O)CSc2ncnc3ccccc23)cc1S(=O)(=O)N1CCOCC1,-1.8,53.5*,27.1,70.8*
CSc1nnc(NC(=O)c2nc(S(=O)(=O)Cc3ccccc3)ncc2Cl)s1,5.3,25.8,-15.6,98.1*
Cc1c(C(=O)Nc2cccc(Cl)c2)oc2ccc(S(=O)(=O)N3CCC4(CC3)OCCO4)cc12,-2.0,21.6,-4.4,62.4*
O=C(Nc1ccccc1F)N1C[C@H]2[C@@H](c3ccccc31)[C@@H](CO)N2C(=O)c1ccccn1,·,·,-11.0,·
O=[N+]([O-])c1cnc2ccccc2c1,3.6,-2.8,2.6,0.0
Cc1ccc(N/C=C/C(=O)c2cccs2)cc1,-4.9,55.2*,75.4*,81.0*
COc1ccc(C[C@H](N)C(=O)N[C@H]2[C@@H](O)[C@H](n3cnc4c(N(C)C)ncnc43)O[C@@H]2CO)cc1,·,2.9,7.2,93.3*
CCN1CC2([N+](=O)[O-])CC=C(OC)C([N+](=O)[O-])(C1)C2 (stereo not drawn),1.7,-17.7,5.2,73.2*
O=c1c(C=NCCCn2ccnc2)c(-c2ccccc2)[nH]n1-c1nc2ccccc2s1,3.8,-39.2,-6.9,-7.0
Fc1ccc(NC(=S)Nc2cccc3ccccc23)cc1,2.2,45.0,-19.9,31.5
Cc1cc(C(=O)COC(=O)c2ccc[nH]c2=O)c(C)n1C1CC1,5.5,19.4,2.9,30.7
O=C(Nc1nc(-c2ccc3c(c2)OCCO3)cs1)c1ccc(Br)o1,·,54.7*,-11.0,27.8
Cc1noc(C)c1S(=O)(=O)N(C)C[C@H]1Oc2ccc(NS(=O)(=O)c3ccccc3)cc2CC(=O)N([C@H](C)CO)C[C@H]1C,·,·,23.9,·
Cc1cc2cc3c(cc2nc1SCC(=O)N1CCCC1)OCCO3,-2.1,-10.9,4.2,10.0
CC(C)(C)OC(=O)N1CCCC(C(=O)Nc2cccc(C(=O)NCCc3ccccc3)c2)C1 (stereo not drawn),·,-51.5,-35.8,100.1*
O=c1[nH]c(Nc2nc3ccccc3o2)nc2c1CCCC2,1.1,75.5*,-5.5,97.9*
Cc1ccccc1OCc1nnc(SCC(=O)Nc2ccc3nc(SCC(=O)NC(C)(C)C)sc3c2)n1C,0.2,·,·,89.0*
CC(C)CC#Cc1ccc([C@@H]2[C@H]3CN(C(=O)Cc4ccccc4)CC(=O)N3[C@H]2CO)cc1,·,·,4.3,·
COC(=O)[C@@H]1[C@@H](CO)[C@@H]2Cn3c(ccc(C4=CCCCC4)c3=O)[C@@H]2N1Cc1cccnc1,·,·,-12.0,·
C=CCN1C(=O)N(c2ccc(Cl)cc2)C(=O)C1CC(=O)Nc1ccc(F)cc1 (stereo not drawn),-2.1,6.4,14.7,38.1
SMILES,HSP90 refold inh,TROY NFkB inh,LGR2 inh,TWEAK Fn14 block
C[C@@H]1CN([C@H](C)CO)C(=O)c2cc(NC(=O)Nc3ccccc3)ccc2O[C@H]1CN(C)S(=O)(=O)c1ccccc1,·,·,-7.0,·
COc1ccc(/C=N/NC(=O)c2nc(-c3ccccc3)cc(-c3ccccc3)n2)cc1O,3.2,-30.6,14.1,53.9*
Cc1cc(C(=O)COC(=O)C2=COCCO2)c(C)n1-c1ccc2c(c1)OCO2,-7.0,-21.3,·,-10.7
OC(CN1CCCCC1)Cn1c2ccc(Cl)cc2c2cc(Cl)ccc21 (stereo not drawn),9.1,-34.6,18.7,-34.5
C[C@H](O)C#Cc1ccc2c(c1)O[C@@H](CN(C)C(=O)c1ccccc1)[C@H](C)CN([C@@H](C)CO)S2(=O)=O,·,·,-11.2,·
Cc1ccc(-c2csc(NC(=O)c3ccc4c(=O)n5c(nc4c3)CCCCC5)n2)cc1,-0.7,-25.9,14.5,70.1*
COc1ccc(-c2oc(=O)c3cc(OC)c(OC)cc3c2/C=C/c2ccc(OC(C)=O)cc2)cc1,·,-7.2,0.7,5.4
COc1ccc(C(=O)Nn2c(C)nc3ccccc3c2=O)cc1OC,-2.5,59.2*,8.3,-7.8
Cc1ccc(S(=O)(=O)N(C)C[C@@H]2OCCCC[C@@H](C)Oc3ccc(NC(=O)c4ccncc4)cc3C(=O)N([C@@H](C)CO)C[C@@H]2C)cc1,·,·,-0.6,·
O=S(=O)(Nc1ccc(O)c2ccccc12)c1cccs1,7.7,28.1,-36.8,82.0*
CCc1cc(-c2[nH]ncc2-c2ccc(OC)cc2)c(O)cc1O,0.7,48.8,36.1,64.0*
Cc1c(/N=C(\[O-])Nc2ccc(Br)cc2)sn[n+]1C,5.2,42.4,81.8*,68.5*
COc1ccc(S(=O)(=O)N(C)C[C@H]2Oc3ccc(NC(=O)Nc4ccc5c(c4)OCO5)cc3CC(=O)N([C@H](C)CO)C[C@@H]2C)cc1,·,·,1.3,·
Cc1ccc(/C=N/N2CCN(C3c4ccccc4-c4ccccc43)CC2)s1,-1.2,53.7*,·,61.6*
CCCNC(=O)N[C@H]1CC[C@@H](CCn2cc(C3CC3)nn2)O[C@H]1CO,·,·,-2.6,·
O=C(Nc1ccc2c(c1)OCCO2)C1CCN(S(=O)(=O)c2ccc(Br)s2)CC1,1.0,18.7,·,51.3*
Cc1ccc(-n2c(C)c([N+](=O)[O-])c3ccc(O)c(CN(C)C)c32)cc1,1.0,50.7*,·,75.0*
N#Cc1cc2c(nc1SCC(=O)N1CCCCC1)CCCCC2,11.1,56.1*,·,40.8
C[C@@H]1CN([C@@H](C)CO)C(=O)c2cc(NC(=O)CCCN(C)C)ccc2O[C@@H](C)CCCCO[C@H]1CN(C)Cc1ccncc1,·,·,-1.5,·
CCN(CC)S(=O)(=O)c1cccc(-c2nnc(SCc3nc4ccccc4s3)o2)c1,0.8,56.9*,·,49.4
Nc1ccc(C23CC4CC(CC(CO)(C4)C2)C3)cc1,0.3,28.2,·,16.2
COC(=O)c1ccc(Cl)c(NC(=O)CN(c2ccccc2)S(=O)(=O)c2ccc(OC)cc2)c1,2.2,8.3,15.8,60.4*
CC1CCN(CCCNS(=O)(=O)c2cc(Br)cc3c2N(C(=O)C2CC2)CC3)CC1,-2.3,-1.8,1.5,72.6*
CN(CCC#N)c1ccc(/C=C(\C#N)c2ccccn2)cc1,1.8,40.0,73.0*,52.0*
CC(C)c1nc(NCc2ccccc2)c(C#N)c2c1CCCC2,-3.0,-8.5,·,-12.7
COc1ccc2c3c([nH]c2c1)[C@H](CO)N(CC1CCOCC1)CC31CN(C(=O)C2CCOCC2)C1,·,·,-1.6,·
CC(C)c1nnc(NC(=O)c2nc(S(=O)(=O)Cc3ccccc3)ncc2Cl)s1,8.4,32.4,6.7,93.7*
COc1cc(NC(=O)c2cc(-c3ccccc3)nc3c2cnn3C(C)C)cc(OC)c1OC,·,23.4,·,55.4*
COc1cccc2cc(C(=O)NCc3ccco3)c(=O)oc12,2.8,-62.8,·,-25.3
Nc1ccc(-c2nc3ccccc3o2)cc1,16.8*,-41.7,-77.9,17.8
